Data: PubChem BioAssay (NCI)
The panel holds about 79,000 compounds, 15% with a hit somewhere; the sample as a whole holds those more often. Active and inactive are the calls of the source. No stated cut-off is given here; in the data, active means growth inhibition above about 70%; inactive means the rest.

Test: NCI Yeast Anticancer Drug Screen. Data for the bub3 strain (AID 167)
Conditions: S. cerevisiae bub3 mutant strain, hits give high values
Method: Growth inhibition of yeast strains with defined genetic alterations is measured as a screen for potential anti-cancer activity. Selected strains with alterations in DNA damage repair or cell cycle control were exposed to compounds and growth inhibition was measured relative to vehicle treated controls. The strain used in this assay is bub3

[1] = at 5.0 µM (retest, dose inferred, filed as 0.5)
[2] = at 50.0 µM (retest, dose inferred, filed as 5.0)

Measured: growth inhibition

CCN(CC)N=Nc1c(C(N)=O)n[nH]c1C
inactive: at 1.2 µM -15% | at 3.7 µM -12% | [1] -65% | at 11.0 µM -9% | at 33.0 µM -9% | [2] -84% | at 50.0 µM -22.8% | at 100.0 µM -2%

OB(O)c1ccccc1C#Cc1ccccc1B(O)O
active: at 100.0 µM 79%
inactive: at 1.2 µM -7% | at 3.7 µM -8% | [1] -1% | at 11.0 µM -8% | at 33.0 µM 8% | [2] 20% | at 50.0 µM 58%

N#Cc1sc2c(c1OC(=O)c1ccco1)c(=O)n(-c1ccccc1)c(=S)n2-c1ccccc1
inactive: at 1.2 µM 0% | at 3.7 µM -4% | [1] 13% | at 11.0 µM -3% | at 33.0 µM 0% | at 100.0 µM -6%
active: [2] 91% | at 50.0 µM 95.4%

CC1CCC2(C(=O)O)CCC3(C)C(=CCC4C5(C)CC(O)C(O)C(C)(CO)C5C(O)CC43C)C2C1C (stereo not given)
inactive: at 1.2 µM -5% | at 3.7 µM -2% | [1] 16% | at 11.0 µM -1% | at 33.0 µM 13%
active: [2] 93% | at 50.0 µM 88.9% | at 100.0 µM 95%

COc1cc(N(C)C)ccc1/C=C\c1ccnc2ccccc12
inactive: at 1.2 µM -5% | at 3.7 µM -11% | [1] -14% | at 11.0 µM -14% | at 33.0 µM -10% | [2] -3% | at 50.0 µM -5.95% | at 100.0 µM 4%
